Measured values taken from PubChem BioAssay.
Results filed as inconclusive are left out. Calls of active or inactive are those of the source.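 Rule for the calls, unless noted: active = normalized viability below 100% at a tested concentration; inactive = the rest.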

What was measured:
[1] = growth inhibition of DIPG glioma cells, dose response, cell-based, SU-DIPG-XVII, MIPE5.0, CellTiter-Glo, qHTS (AID 1347060; cut-off not given, nearly all actives have AC50 up to about 26 µM;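 for AC50: cells exposed to compound for 48 hours before viability readout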); conditions: SU-DIPG-XVII viability, CellTiter-Glo ATP luminescence
[2] = growth inhibition of DIPG glioma cells, dose response, cell-based, SU-DIPG-XIII, MIPE4.0, CellTiter-Glo, qHTS (AID 1347061; cut-off not given, nearly all actives have AC50 up to about 37 µM;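 note: cells exposed to compound for 48 hours before readout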); conditions: SU-DIPG-XIII viability, CellTiter-Glo ATP luminescence
[3] = growth inhibition of DIPG glioma cells, dose response, cell-based, JHH-DIPG-1, MIPE4.0, CellTiter-Glo, qHTS (AID 1347062; cut-off not given, nearly all actives have AC50 up to about 27 µM;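 for AC50: cells exposed to compound for two days before readout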); conditions: JHH-DIPG-1 viability, CellTiter-Glo ATP luminescence
[4] = growth inhibition of DIPG glioma cells, dose response, cell-based, SU-DIPG-IV, MIPE4.0, CellTiter-Glo, qHTS (AID 1347063; cut-off not given, nearly all actives have AC50 up to about 30 µM;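 note: compound exposure lasted 48 hours before the viability readout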); conditions: SU-DIPG-IV viability, CellTiter-Glo ATP luminescence
[5] = growth inhibition of DIPG glioma cells, dose response, cell-based, SU-DIPG-XIII, MIPE5.0, CellTiter-Glo, qHTS (AID 1347064; cut-off not given, nearly all actives have AC50 up to about 23 µM;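 for AC50: cells exposed to compound for 48 hours before the viability read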); conditions: SU-DIPG-XIII viability, CellTiter-Glo ATP luminescence
[6] = viability loss in pontine glioma line – cell-based, SU-DIPG-XXV, MIPE5.0, CellTiter-Glo, qHTS, dose response (AID 1347065; cut-off not given, nearly all actives have AC50 up to about 26 µM;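 note: cells exposed to compound for 48 hours before ATP readout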); conditions: CellTiter-Glo ATP luminescence
[7] = JHH-DIPG-1 glioma cell viability, MIPE5.0 library, CellTiter-Glo luminescence, qHTS (AID 1347067; cut-off not given, nearly all actives have AC50 up to about 26 µM;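 note: cells exposed to compound for 48 hours before readout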); conditions: JHH-DIPG-1 glioma viability, CellTiter-Glo ATP luminescence
[8] = SU-DIPG-XXV glioma cell viability, MIPE5.0 library, qHTS (AID 1347068; cut-off not given, nearly all actives have IC50 up to about 30 µM;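 for IC50: cells exposed to compound for 48 hours before viability readout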)
[9] = sensitizers of A549 cells to miR-34 induction, primary screen, imaging, A549 dox-inducible miR-34, nuclei and caspase counts (AID 1347080;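 active = compounds whose cell count with miR-34 switched on is under 0.7 times the count with it off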); conditions: A549 miR-34 inducible, Hoechst nuclei count, 48 h
[10] = survival rescue of mitochondrial mutant cells in low glucose, primary screen, MELAS cybrids, Rieske KO mouse fibroblasts, CellTiter-Glo (AID 1508586;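 active = mean z-score across replicates of 1.96 or higher in either the MELAS or the Rieske mutant cell line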;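 note: z relative to plate mean and SD of compound and empty wells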)
[11] = modifiers of HSF1 nuclear foci, imaging, Selleck Cancer Library (AID 1347162; in the data active = plate-normalised HSF1 focus index below about 0.46); conditions: human cells, at 10 µM; SSMD: measured here: HSF1 foci SSMD mean; cell count: measured here: cell number; plate-normalised HSF1 focus index: stronger effect = lower value
[12] = SU-DIPG-VI glioma cell viability, MIPE4.0 library, CellTiter-Glo luminescence, qHTS (AID 1347066; cut-off not given, nearly all actives have AC50 up to about 30 µM;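 note: cells exposed to compound for 48 hours before readout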); conditions: CellTiter-Glo ATP luminescence
[13] = ovarian cancer cell viability with rucaparib, profiling panel, oncology-focused library, rucaparib conditional (AID 1508598); conditions: patient-derived ovarian cancer cells, CellTiter-Glo viability, 144 h, stronger effect = lower value
[14] = stronger effect = lower value, cell number ratio, induced over uninduced
[15] = measured here: relative caspase fold change +Dox/-Dox
[16] = measured here: total cells with miR-34 induction, stronger effect = lower value
[17] = measured here: total cells without miR-34 induction
[18] = MELAS cybrid survival, CellTiter-Glo 48 h, stronger effect = higher value
[19] = Rieske KO mouse fibroblast survival, CellTiter-Glo 72 h

CNC(=O)c1ccccc1Nc1nc(Nc2ccc(N3CCOCC3)cc2OC)ncc1Cl
1730: cell count [9, 17]
active: AC50 [1] 590 nM | AC50 [2] 5900 nM | AC50 [3] 1480 nM | AC50 [4] 2960 nM | AC50 [5] 235 nM | AC50 [6] 186 nM | AC50 [7] 661 nM | IC50 [8] 1050 nM
-1.89: z-score [10, 19]
1560: cell count [9, 16]
0.999: fold change [9, 15]
inactive: fold change [9, 14] 0.899 | z-score [10, 18] 0.492

CC(C)(C)c1[nH]cnc1/C=c1\[nH]c(=O)/c(=C/c2ccccc2)[nH]c1=O
active: AC50 [1] 37.2 nM | AC50 [2] 42900 nM | AC50 [3] 340 nM | AC50 [4] 42900 nM | AC50 [5] 166 nM | AC50 [6] 46.8 nM | AC50 [7] 52.5 nM
inactive: plate-normalised HSF1 focus index [11] 1.17
2.69: SSMD [11]
7220: cell count [11]

c1cc(OCCN2CCCCC2)cc(-c2n[nH]c3ccc(-c4ncn[nH]4)cc23)c1
inactive: outcome [1] | outcome [2] | outcome [3] | outcome [4] | outcome [5] | outcome [12] | outcome [7] | outcome [8]

COc1nccc(-c2c(-c3ccc(F)cc3)ncn2C2CCNCC2)n1
inactive: outcome [1] | outcome [2] | outcome [3] | outcome [4] | outcome [5] | outcome [6] | outcome [7] | outcome [8]

COC(=O)Nc1ccc(-c2nc(N3CCOCC3)c3cnn(C4CCN(C(=O)OC)CC4)c3n2)cc1
0.522: z-score [10, 19]
2420: cell count [9, 16]
0.692: fold change [9, 15]
active: AC50 [1] 1860 nM | AC50 [2] 66.2 nM | AC50 [3] 187 nM | AC50 [4] 1320 nM | AC50 [5] 2630 nM | AC50 [6] 417 nM | z-score [10, 18] 4.37 | viability ([13]; at 0.000305 µM, OCI-P5x cells, with rucaparib 20 µM, 100% = cells with rucaparib alone) 94.1% | viability ([13]; at 0.000305 µM, OCI-P5x cells, without rucaparib) 90.5% | viability ([13]; at 0.00122 µM, OCI-P5x cells, without rucaparib) 93.1% | viability ([13]; at 0.0781 µM, OCI-P5x cells, with rucaparib 20 µM, 100% = cells with rucaparib alone) 97% | viability ([13]; at 1.25 µM, OCI-P5x cells, with rucaparib 20 µM, 100% = cells with rucaparib alone) 83.4% | viability ([13]; at 5 µM, OCI-P5x cells, with rucaparib 20 µM, 100% = cells with rucaparib alone) 70.5% | viability ([13]; at 5 µM, OCI-P5x cells, without rucaparib) 99.3%
6960: cell count [11]
inactive: fold change [9, 14] 1.03 | plate-normalised HSF1 focus index [11] 1.06 | viability ([13]; at 0.000305 µM, OCI-C5x cells, with rucaparib 10 µM, 100% = cells with rucaparib alone) 108% | viability ([13]; at 0.000305 µM, OCI-C5x cells, without rucaparib) 105% | viability ([13]; at 0.00122 µM, OCI-C5x cells, with rucaparib 10 µM, 100% = cells with rucaparib alone) 127% | viability ([13]; at 0.00122 µM, OCI-C5x cells, without rucaparib) 108% | viability ([13]; at 0.00122 µM, OCI-P5x cells, with rucaparib 20 µM, 100% = cells with rucaparib alone) 104% | viability ([13]; at 0.00488 µM, OCI-C5x cells, with rucaparib 10 µM, 100% = cells with rucaparib alone) 109% | viability ([13]; at 0.00488 µM, OCI-C5x cells, without rucaparib) 108% | viability ([13]; at 0.00488 µM, OCI-P5x cells, with rucaparib 20 µM, 100% = cells with rucaparib alone) 101% | viability ([13]; at 0.00488 µM, OCI-P5x cells, without rucaparib) 102% | viability ([13]; at 0.0195 µM, OCI-C5x cells, with rucaparib 10 µM, 100% = cells with rucaparib alone) 118% | viability ([13]; at 0.0195 µM, OCI-C5x cells, without rucaparib) 117% | viability ([13]; at 0.0195 µM, OCI-P5x cells, with rucaparib 20 µM, 100% = cells with rucaparib alone) 106% | viability ([13]; at 0.0195 µM, OCI-P5x cells, without rucaparib) 104% | viability ([13]; at 0.0781 µM, OCI-C5x cells, with rucaparib 10 µM, 100% = cells with rucaparib alone) 115% | viability ([13]; at 0.0781 µM, OCI-C5x cells, without rucaparib) 112% | viability ([13]; at 0.0781 µM, OCI-P5x cells, without rucaparib) 101% | viability ([13]; at 0.313 µM, OCI-C5x cells, with rucaparib 10 µM, 100% = cells with rucaparib alone) 100% | viability ([13]; at 0.313 µM, OCI-C5x cells, without rucaparib) 114% | viability ([13]; at 0.313 µM, OCI-P5x cells, with rucaparib 20 µM, 100% = cells with rucaparib alone) 101% | viability ([13]; at 0.313 µM, OCI-P5x cells, without rucaparib) 106% | viability ([13]; at 1.25 µM, OCI-C5x cells, with rucaparib 10 µM, 100% = cells with rucaparib alone) 119% | viability ([13]; at 1.25 µM, OCI-C5x cells, without rucaparib) 116% | viability ([13]; at 1.25 µM, OCI-P5x cells, without rucaparib) 103% | viability ([13]; at 5 µM, OCI-C5x cells, with rucaparib 10 µM, 100% = cells with rucaparib alone) 126% | viability ([13]; at 5 µM, OCI-C5x cells, without rucaparib) 120%
2340: cell count [9, 17]
1.11: SSMD [11]
